Assay outcomes deposited in PubChem by National Center for Advancing Translational Sciences (NCATS).
Sampled rows, rich in hits. Any-hit rate of the full collection: about 7.3%.
Rab9 prom act – qHTS Assay for Rab9 Promoter Activators | Huh7 Rab9 promoter-luciferase reporter, luminescence, 24 h | Potency, µM (doses to about 9.22 µM), without a hit: at the top dose activation, negative = inhibition, actives largely listed as activators | actives 2.8% (n = 320,000) | AID 485297, 2010; also: % of control where 0% means no effect; nearly all actives have a fitted effect of over 60% in size
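Luciferase signal after 10 min detection reagent at ambient indicates Rab9 promoter upregulation; stably transfected Huh7 cells were treated 24 h with compound in DMSO at 37 °C, 5% CO2.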
KinaseGlo FLuc – Counterscreen for Luciferase (Kinase-Glo TM) Inhibition. actives 0.28% (n = 200,000). Potency, µM (highest dose often 38.3 µM), without a hit: top-dose activity change, negative = inhibition, actives largely listed as inhibitors. Kinase-Glo luciferase, ATP luminescence, 8 min. Luciferin 4-monooxygenase (Photuris pensylvanica), Q27757; also: % is scaled to controls: 0 for no effect and ±100 for the full control effect; nearly all actives have a fitted effect of over 60% in size
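Compounds were added to a substrate mix at pH 7.2 (50 mM imidazole, 10 uM ATP, within the enzyme's linear range), followed by Kinase-Glo detection reagent; luminescence was measured after 8 minutes at ambient temperature.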
FLuc modulator – qHTS profiling assay for firefly luciferase inhibitor/activator using purifed enzyme and Km concentrations of substrates (counterscreen for miR-21 project) | Luciferin 4-monooxygenase (Photinus pyralis), P08659 | purified FLuc, Km substrates, luminescence inhibition | Potency, µM (top dose mostly 57.5 µM), inactives show at the top dose activity change, negative = inhibition, most hits filed as inhibitors | actives 6.9% (n = 360,000) | AID 588342, 2011;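 also: plate controls were vehicle for no effect and reference inhibitor for full effect; nearly all actives have a fitted effect of over 55% in size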
Target sequence (P08659 whole entry, looked up): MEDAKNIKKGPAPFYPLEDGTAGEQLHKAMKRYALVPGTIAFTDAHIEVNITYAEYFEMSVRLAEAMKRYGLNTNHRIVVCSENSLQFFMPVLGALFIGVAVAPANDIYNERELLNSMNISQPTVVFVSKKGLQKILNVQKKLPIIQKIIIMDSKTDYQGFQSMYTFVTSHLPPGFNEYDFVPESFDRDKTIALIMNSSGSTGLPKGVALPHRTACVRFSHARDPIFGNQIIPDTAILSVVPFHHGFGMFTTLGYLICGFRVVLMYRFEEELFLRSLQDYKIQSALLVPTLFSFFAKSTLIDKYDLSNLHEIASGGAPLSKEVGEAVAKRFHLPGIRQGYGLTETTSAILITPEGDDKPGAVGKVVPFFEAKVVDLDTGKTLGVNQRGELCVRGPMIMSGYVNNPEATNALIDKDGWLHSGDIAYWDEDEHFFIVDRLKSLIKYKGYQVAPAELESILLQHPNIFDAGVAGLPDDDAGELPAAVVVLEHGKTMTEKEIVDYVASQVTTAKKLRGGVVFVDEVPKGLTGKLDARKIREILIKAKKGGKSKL
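Biochemical qHTS of compounds, final roughly 60 µM downward over six points, against 10 nM purified firefly luciferase using Km concentrations of substrates (10 uM D-luciferin, 10 uM ATP) in Tris acetate pH 7.5 buffer; luminescence output.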
ELG1 genotoxic – qHTS screen for small molecules that induce genotoxicity in human embryonic kidney (HEK293T) cells expressing luciferase-tagged ELG1 | HEK293T ELG1-luciferase reporter, luminescence, 16 h | AID 504466, 2011 | Potency, µM (titrated, usually from 46 µM), without a hit: at the top dose activity change, positive = activation, actives largely listed as activators | actives 1.3% (n = 330,000); also: % of control where 0% means no effect; nearly all actives have a fitted effect of over 60% in size
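Screening used a luciferase reporter fused to human ELG1 in HEK293T cells. Luminescence was read on a CCD plate imager after 16 hr exposure and 30 min ONE-Glo incubation.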
NPC1 promoter act – qHTS Assay for NPC1 Promoter Activators; Huh7 NPC1 promoter luciferase reporter, 24 h; Potency, µM (doses to about 9.22 µM), without a hit: at the highest dose activation, hits mostly activators; actives 2.4% (n = 320,000); also: % of control where 0% means no effect; nearly all actives have a fitted effect of over 60% in size
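Huh7 reporter cells (NPC1 promoter driving luciferase) are dosed with compound for 24 h at 37 °C, 5% CO2; luciferase detection reagent is then added and luminescence measured after 10 min at ambient temperature.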
SMN2 splice up – qHTS Assay for Enhancers of SMN2 Splice Variant Expression. AID 1458, 2008. HEK293 SMN2-luciferase splicing reporter, luminescence, 30-36 h. Potency, µM (series often up to 46.1 µM), for the others: top-dose activity change, positive = activation, actives largely listed as activators. actives 2.8% (n = 210,000); also: % of control where 0% means no effect; nearly all actives have a fitted effect of over 55% in size
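HEK293 cells carry an SMN2 minigene-luciferase reporter in which exon 7 inclusion puts luciferase in frame. Cells were seeded at 2000 cells/well, attached for 10-12 hours, then exposed to compounds for 30-36 hours at 37C before ONE-Glo luminescence.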
An asterisk follows results filed as active; ? = inconclusive; . = no result shown; [ ] = another dose, or the depositor's remark. Calls follow the shape of the dose curve; as a rule, active = well fitted curve in the direction sought with a large enough effect; inconclusive = small, poorly fitted or top-dose-only effect, or another doubt; inactive = no such curve, though single readings can be large; an effect the other way counts as inactive or inconclusive. Potency is read from the fitted curve at half-maximal effect.

SMILES | Rab9 prom act | KinaseGlo FLuc | FLuc modulator | ELG1 genotoxic | NPC1 promoter act | SMN2 splice up
COc1ccc(-n2cnc3cc(C(=O)N4CCOCC4)ccc32)cc1 | ? | . | ? | ? | 24.0% | .
COc1cc(/C=C/c2ccc3c(Br)cc(Br)c(O)c3n2)ccc1O | -32.6% | . | -3.9% | ? | -10.5% | .
N#Cc1nc(-c2cccc3ccccc23)oc1N1CCCCC1 | ? | 10.6% | ? | 15.9% | ? | 7.9%
COCCNC(=O)c1ccc(CSc2nc3ccccc3s2)cc1 | ? | . | ? | 14.3% | ? | .
CCN(C(=O)c1cc2ccccc2oc1=O)c1ccccc1 | ? | -2.9% | 9.53µM* | 9.2µM* | ? | -21.6%
O=c1c(-c2ccc3c(c2)OCCO3)coc2cc(O)cc(O)c12 | ? | -17.3% | 4.78µM* | 2.51µM* | 1.78µM* | 6.31µM*
Cn1c(-c2ccc(CN3CCCCC3)o2)nc2ccccc21 | ? | -8.0% | 15.1µM* | ? | ? | 12.6µM*
Cn1c(=N)n(CC(=O)c2ccc(F)cc2)c2ccccc21 | 0.891µM* | . | 1.35µM* | ? | ? | .
Cc1ccc(Cn2cc(C(=O)c3ccc4c(c3)OCO4)c(=O)c3cc(C)ccc32)cc1 | . | . | -1.1% | . | . | -5.0%
Cc1ccc(NC(=O)Nc2ccccc2C(=O)NCc2ccccc2)cc1 | 20.7% | -4.2% | 4.78µM* | ? | 21.1% | 2.2%
Cc1ccc(CSc2nc3c(c(N(C)C)n2)CCCC3)cc1 | -13.7% | 1.5% | -2.7% | ? | 0.3% | -8.0%
CCC(=O)Nc1ccc2c(c1)ncn2-c1ccccc1 | ? | -1.1% | 15.1µM* | ? | ? | ?
CC(=O)c1ccc(OCc2cc(C(=O)N3CCN(c4ccccc4)CC3C)no2)cc1 (configuration not stated) | 1.26µM* | . | 8.49µM* | ? | 1.58µM* | .
Cc1ccc(NC(=O)Nc2ccc(F)cc2)cc1Cl | ? | -2.0% | 2.69µM* | 12.4% | ? | ?
COc1cc(/C=N/NC(=O)c2cc(-c3ccccc3)nc3ccccc23)ccc1O | -3.4% | . | 10.7µM* | -5.6% | 0.3% | .
CC(C)n1cnc2cc(NC(=O)c3ccco3)ccc21 | 1.78µM* | . | 10.7µM* | ? | 1.12µM* | .
COc1ccc(/C=C/C(=O)Oc2cccc(/C=N/NC(=O)Cc3ccc(Br)cc3)c2)cc1 | 3.16µM* | . | ? | ? | 3.55µM* | .
CCOC(=O)c1c(S(=O)(=O)N2CCC(C(=O)Nc3cccc(C#N)c3)CC2)c(C)n(C)c1C | . | . | -7.9% | . | . | .
Oc1[nH]c2ccccc2c1N=Nc1c(F)c(F)c(C(F)(F)F)c(F)c1F | 2.4% | . | 1.0% | 2.1% | 0.2% | .
Cn1c(N/N=C/c2cc3ccccc3nc2Cl)nc2ccccc21 | 0.447µM* | 6.31µM* | 0.0269µM* | ? | 1µM* | 2.24µM*
COc1ccccc1NC(=O)c1sc2nc(-c3cc4cc(Cl)ccc4oc3=O)[nH]c(=O)c2c1C | . | . | -3.7% | . | . | .
Cn1c(SCC(=O)Nc2cccc(C(=O)O)c2)nnc1-c1cc2cc(Br)ccc2o1 | -1.5% | 2.8% | 2.69µM* | 0.1% | 7.4% | .
CCN(CC)c1ccc(NS(=O)(=O)c2cc(-c3onc(C)c3C)ccc2OC)c(C)c1 | . | . | 0.7% | . | . | .
CCOc1cc(C(=O)NC(=S)Nc2nc(C)cc(C)n2)cc(OCC)c1OCC | -2.8% | . | 3.0% | -1.7% | -12.1% | .
CC(=O)c1ccc(N=Nc2ccc(C)cc2)cc1 | 0.316µM* | -8.7% | 0.953µM* | 0.461µM* | 0.316µM* | 1.26µM*
SMILES | Rab9 prom act | KinaseGlo FLuc | FLuc modulator | ELG1 genotoxic | NPC1 promoter act | SMN2 splice up
O=C(N/N=C/c1ccccn1)c1cc(C2CC2)nc2ccccc12 | -3.2% | . | -0.6% | 2.4% | 2.1% | .
CSc1nnc(NC(=O)c2cc(=O)c3cc(C)c(C)cc3o2)s1 | . | . | -20.0% | . | . | -10.2%
Cc1cc(=O)n(CC(=O)NCc2ccc(OC(C)C)cc2)c2c1c(C)nn2-c1cccc(F)c1 | . | . | -6.0% | . | . | .
COc1ccc2c(C)nc(Nc3nc(C)c(C)c(=O)[nH]3)nc2c1 | ? | -5.9% | 9.53µM* | ? | ? | 3.5%
Clc1ccc(-c2cnnc(-c3ccccn3)n2)cc1 | . | . | . | 20.6µM* | . | .
Cc1ccccc1OCC(=O)N/N=C/c1ccc2c(c1)OCCO2 | -0.7% | -2.5% | 26.9µM* | 3.6% | 1.2% | 12.3%
CSc1ccc(/C=N/N2CCN(C)CC2)cc1 | 3.16µM* | -6.9% | 21.3µM* | 16.8% | ? | 17.8µM*
COc1cccc(NC(=O)c2cccc(C(=O)Nc3cccc(OC)c3)n2)c1 | -2.5% | . | ? | 1.6% | -3.6% | .
CCc1ccc(-n2c(C)nnc2SCc2nc(-c3ccc(OC)cc3)no2)cc1 | . | . | 2.6% | . | . | -9.4%
Cc1nn(C(=O)c2cc3sccc3[nH]2)c(C)c1C | ? | 1.3% | 3.01µM* | 15.9% | ? | ?
Cc1ccc(N2CCN(S(=O)(=O)c3ccc(F)c(C(=O)Nc4ccc(Cl)cc4Cl)c3)CC2C)cc1 (configuration not stated) | . | . | -7.6% | . | . | .
O=C(NC(=S)Nc1ccc2ncccc2c1)c1ccccc1 | 2.24µM* | -0.7% | ? | ? | 2.82µM* | ?
Cc1cccc(C(=O)O/N=C2\CCCc3ccccc32)c1 | 20.9% | -16.0% | 0.675µM* | -1.1% | ? | -14.6%
COc1ccccc1C(=O)Nc1ccc2c(c1)nc(CN1CCN(C(C)=O)CC1)n2C | -5.0% | -0.3% | -10.3% | 4.7% | -3.7% | -15.4%
Cc1ccc(-n2ncc3c(NCc4ccccc4)ncnc32)cc1 | ? | . | -19.3% | 4.61µM* | 3.55µM* | .
Cc1ccc(C)c(-c2ccc(C(=O)O)o2)c1 | . | 3.6%[39.9 µM] | . | . | . | .
COc1ccc(-n2nc(C(=O)NCC(=O)N3CCOCC3)c3ccccc3c2=O)cc1Cl | -0.2% | . | 10.7µM* | -0.3% | -4.1% | .
CC(=O)Nc1nnc(SCC(=O)N2C(C)CCCC2C)s1 (configuration not stated) | -2.8% | . | 0.0% | 5.1% | -2.4% | .
COc1ccc(/C=C(\C#N)C(=O)NCc2cccs2)cc1OC | -0.2% | 0.6% | -13.4% | -0.5% | -3.2% | 2.5%
CC(C)(C)N1C(=O)Cc2c1nc(N)c1c(N)nc(N3CCCCC3CO)c(C#N)c21 (configuration not stated) | 23.0% | -0.8% | 8.49µM* | 2.0% | 24.3% | 1.5%
COc1ccc(N/N=C(\C#N)C(=N)N2CCOCC2)cc1 | 24.0% | -2.0% | ? | 18.3µM* | 20.2% | 15.3%
COc1ccccc1NC(=O)c1oc2ccc(C)cc2c1C | ? | 13.5% | 9.53µM* | ? | ? | ?
COc1ccc2c(Cl)c(C(N)=O)sc2c1 | 21.2% | -0.5% | 15.1µM* | -2.6% | 12.9% | 16.2%
